MPTP inh = permeability transition pore inhibition | isolated mouse mitochondria, Ca2+ swelling absorbance, 30 min | inhibition, % at 10 µM | 1.4% of 360,000 active | AID 602449;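 active means inhibition of 50% or more, scaled per plate between neutral and stimulator controls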;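 further: 0% = DMSO wells given calcium and 100% = 1 mM EGTA wells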
rCAG binder = molecules binding r(CAG) RNA repeats. r(CAG) RNA repeat, TO-PRO-1 dye displacement fluorescence. inhibition, % at 3 µM. 1.3% of 370,000 active;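 active means inhibition above the plate cutoff, the mean of all test compounds on that plate plus 3 SD, cut at about 35% in these data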;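 further: 0% = DMSO alone and 100% = 100 µM mitoxantrone as full dye displacement; higher means more dye released from RNA so lower well fluorescence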
GRIN3A LBD mod = NR3A (human) ligand-binding domain modulation; Tm shift relative to glycine control, % at 25 µM; 2.5% of 340,000 active; AID 1259313; NR3A LBD differential scanning fluorimetry, Tm shift; 0% = protein alone, 100% = glycine-bound protein;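 active means melting temperature shift of at least 10% of the positive control shift, at one fixed dose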
Myeloid diff 2 = myeloid differentiation induction. ER-HoxA9 myeloid progenitors, lysozyme-GFP differentiation, flow cytometry. AID 624256. 1% of 360,000 active. calls only at 10 µM;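 active means normalized GFP-positive differentiation at or above the plate's own cutoff, the solvent-only control mean plus 3 SD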;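 further: cells exposed to compound for four days before flow analysis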
FAS-TE inh = FAS thioesterase (human) inhibition; inhibition, % at 15 µM; 0.67% of 360,000 active; recombinant FAS-TE, OMFH fluorogenic substrate, fluorescence endpoint; P49327;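 active means compounds whose normalised, plate-corrected inhibition of enzyme fluorescence in the single-dose primary screen is 50% or more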;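 further: 0% = DMSO with enzyme and 100% = substrate without enzyme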
Rh123 counter = membrane potential counter-screen of mitochondrial pore inhibitors | isolated mitochondria, Rhodamine 123 fluorescence | shares compounds with MPTP inh | 78% of 5,000 active | inhibition, % at 10 µM; in the data active means inhibition above about 22%;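 further: 0% = DMSO vehicle and 100% = positive control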
MPTP swell DR = dose response confirmation of mitochondrial permeability transition pore inhibitors | shares compounds with MPTP inh | isolated mitochondria swelling, absorbance | IC50, µM | 58% of 780 active; in the data active means IC50 below about 20 µM
MPTP counter DR = active in counter-screen for permeability transition pore inhibitors; shares compounds with MPTP inh; isolated mitochondria counterscreen, fluorescence read-out; 49% of 780 active; IC50, µM; in the data active means IC50 below about 80 µM
An asterisk follows results filed as active; i = inactive; ? = inconclusive; . = no result given; + = active, no number; ! = not confirmed by another sample. Sampled rows, rich in hits. Any-hit rate of the full collection: about 5.7%.

SMILES	MPTP inh	rCAG binder	GRIN3A LBD mod	Myeloid diff 2	FAS-TE inh	Rh123 counter	others
O=C(Nc1ccncc1)c1cccc(S(=O)(=O)N2CCc3ccccc32)c1	96*	5	-2	+	4	94*
C=CCN1CC(COc2ccc(OC)cc2)OCCS1(=O)=O (stereo not drawn)	.	1	.	.	.	.
O=C(Cc1ccccc1)N/N=C/c1cc(Br)cs1	0	-1	0	i	-1	.
Oc1ccccc1C1CC(c2cccs2)=NC(c2cccc(Br)c2)N1 (stereo not drawn)	84*	9	2	i	24	97*
COC(=O)/C=C1\SC(=Nc2ccc(Cl)c(Cl)c2)NC1=O	95*	3	-5	i	1	52*
CC(C)COC(=O)C(C#N)c1nc2ccccc2nc1N1CCN(Cc2ccc3c(c2)OCO3)CC1 (stereo not drawn)	8	1	0	i	23	.
COc1cc(/C=c2\sc3n(c2=O)CCCN=3)ccc1O	-1	-6	-3	i	-3	.
Cc1[nH]c2c(ccc3cccnc32)c1C	-2	-1	-1	i	-5	.
COCCn1c(CN2CCN(c3cccc(Cl)c3)CC2)nc2c1c(=O)n(C)c(=O)n2C	7	1	-1	i	41	.
NCCCCCCNS(=O)(=O)c1cccc2c(Cl)cccc12	108*	20	1	i	-6	-7	MPTP swell DR=7.4*;MPTP counter DR=46*
COc1ccccc1N(C)S(=O)(=O)c1ccc(C(=O)OCC(=O)NCc2ccco2)cc1	51*	-6	-1	i	2	-1	MPTP swell DR=>100;MPTP counter DR=>80
COCCn1c(C)cc(C(=O)CSc2nc(C)cc(C)c2C#N)c1C	66*	-4	-4	i	33	4	MPTP swell DR=i;MPTP counter DR=58*
COc1cc(/C=N/NC(=O)Nc2cccc3nsnc23)cc(OC)c1OC	4	7	-2	i	5	.
CCCCc1c(-c2ccccc2OC)ncn1Cc1ccc(C)cc1	.	-2	.	.	.	.
C#CCNC(=O)C[C@@H]1C(=O)N(CCc2ccc(Cl)cc2)C2=CCCCC[C@]21C(=O)OC	.	4	.	.	.	.
Fc1cccc(-n2c(-c3ccco3)nc3nc4ccccc4nc32)c1	9	8	0	i	-12	.
O=C(N/N=C/c1cccc(OCc2ccccc2)c1)c1ccc(Br)cc1	36	2	1	i	-6	.
COc1ccccc1Cc1c(-c2ccc(Cl)cc2)nc2c(Cl)cc(C(F)(F)F)cn12	2	15	.	i	17	.
CCOc1ccc(CNC(=S)N/N=C/c2ccc(OC)c(OC)c2)cc1	-18	3	-17	i	42	.
CCOc1ccc(S(=O)(=O)NCc2ccncc2)cc1	99*	0	1	i	-6	85*
Oc1ccc2ccccc2c1/C=N/Nc1ccccc1	2	14	-12	i	1	.
S=C(Nc1cccc2ccccc12)NC1CCCCC1	0	-2	-5	i	4	.
COc1ccc(NS(=O)(=O)c2ccc3oc4ccccc4c3c2)cn1	60*	9	3	i	32	64*
COc1cc(C(=O)NCCOc2cc(C)ccc2C(C)C)cc(OC)c1OC	57*	-3	-3	i	7	64*
Cc1ccc(F)cc1C(=O)N1CCCC(c2nc(-c3cccs3)no2)C1 (stereo not drawn)	.	0	.	.	.	.
SMILES	MPTP inh	rCAG binder	GRIN3A LBD mod	Myeloid diff 2	FAS-TE inh	Rh123 counter	others
Cc1cc(C)c(OCC(=O)NCCCn2nc(C)cc2C)c(C)c1	-2	-6	-2	i	-9	.
COc1ccc(S(=O)(=O)NCc2cccnc2)cc1NC(=O)c1ccc(Cl)cc1	-1	3	3	i	-4	.
CN1OC[C@@H]2CN[C@H](c3cccc(Oc4ccccc4)c3)C[C@@H]21	-3	2	.	i	-4	.
Cc1ccc([C@@H]2CC(=O)[C@@H]3CN(S(=O)(=O)c4ccccc4C)[C@H](c4ccc(Cl)cc4)C[C@@H]3N2S(=O)(=O)c2ccc(C)cc2)cc1	58*	13	.	?	19	77*
O=C(Nc1cccnc1)c1cccc(S(=O)(=O)N2CCc3ccccc32)c1	-1	4	1	i	1	.
CCCCNC(=O)c1sc(=S)n2c1[nH]c(=O)c1ccccc12	96*	32	-3	i	34	80*
Cc1ccc(C2(CCNC(C)c3cccs3)CCOC(C(C)C)C2)cc1 (stereo not drawn)	91*	-7	2	i	0	-14	MPTP swell DR=12*;MPTP counter DR=59*
CN(NC(=S)Nc1ccc(OC(F)F)cc1)C(=S)Nc1ccc(OC(F)F)cc1	84*	4	2	i	6	93*
Cc1ccc(C)c(CN2CCCN(Cc3cc(C)ccc3C)S2(=O)=O)c1	-1	0	1	i	22	.
O=C(NCCN1CCN(Cc2ccc([N+](=O)[O-])cc2)CC1)C(=O)Nc1ccccc1	0	-4	1	i	4	.
CCOC(=O)c1cnc(SC)nc1Oc1cccc(NC(=O)c2cccc(Cl)c2Cl)c1	2	0	3	i	24	.
CC(NC(=S)NC1CCCCC1)c1ccc(C(C)(C)C)cc1 (stereo not drawn)	53*	-4	4	.	13	106*
CCOC(=O)c1sc(=S)n(C)c1NC(=O)c1cccc(Br)c1	51*	11	-1	i	5	76*
CN(C)S(=O)(=O)Oc1ccc(C(=O)Nc2cccc(C(F)(F)F)c2)cc1	74*	-1	-1	i	30	82*
CCN1CCN(c2ncc(C(=O)Nc3cc(Cl)ccc3OC)c3ccccc23)CC1	78*	-8	0	i	6	-11	MPTP swell DR=i;MPTP counter DR=>80
N=C1/C(=C\c2coc3ccccc3c2=O)C(=O)N=C2SC(c3ccncc3)=NN12	94*	-42	-1	i	-20	64*
Fc1cccc(Nc2ncnc3[nH]ncc23)c1	-1	-2	-4	i	-7	.
COc1ccc2nc3cccc(OC)c3nc2c1	2	1	0	i	-5	.
COC(=O)[C@]12C[C@H](CC(=O)NCC3CCCCC3)C(=O)N(Cc3ccc(Cl)cc3Cl)C1=C[C@H](COCc1ccccc1)O[C@@H]2C	.	11	.	.	.	.
O=C(Nc1ccc(Cl)cc1)NC1CCCC1Cc1ccco1 (stereo not drawn)	103*	.	-3	i	9	88*
CC(C)CNC(=O)COc1ccc(Sc2ccc(OCC(=O)NCC(C)C)cc2)cc1	53*	-3	-2	i	-10	20	MPTP swell DR=5.4*;MPTP counter DR=>80
Cc1ccc(NC(=S)NNC(=S)Nc2cccc(C(F)(F)F)c2)cc1	73*	16	34*	i	40	53*

Compound activity (PubChem)
